# Screening data: PubChem, several laboratories
# Shown are actives, neighbours in structure and some others; about 2.3% of the full set was active somewhere.
# UBC13 inh: UBC13 polyubiquitin chain formation inhibitors, primary screen, biochemical, TR-FRET, uHTS | 330,000 tested, 0.47% active | inhibition, % at 20 µM; in the data active = inhibition above about 45%, passing the limit was not always enough
# MEKK2mut PB1 HTS: MEK5 binding signal on mutant MEKK2 PB1, primary screen, biochemical, multiplex bead flow cytometry, Alexa488-MEK5. 290,000 tested, 0.35% active. percent response, % at 10 µM. Alexa488-MEK5 binding to MEKK2 mutant; in the data active = percent response above about 24%, passing the limit was not always enough
# MEKK2 WT-MEK5: modulators of MEK5 binding to wildtype MEKK2, primary screen, biochemical, multiplex bead flow cytometry, Alexa488-MEK5; Mitogen-activated protein kinase kinase kinase 2 (Homo sapiens), Q9Y2U5; 290,000 tested, 1.1% active; Alexa488-MEK5 binding to MEKK2 WT; actives lie on both sides; binding response (% of control), % at 10 µM; in the data active = binding response below about 67% or above about 130%
# MEKK3 PB1 HTS: modulators of MEKK3-MEK5 PB1 binding, primary screen, biochemical, wildtype MEKK3, multiplex bead flow cytometry, Alexa488-MEK5. Mitogen-activated protein kinase kinase kinase 3 (Homo sapiens), Q99759. bead-based flow cytometry, Alexa488-MEK5 binding to MEKK3; actives lie on both sides; 0 = blocked by unlabeled MEK5, 100 = vehicle. binding response (% of control), % at 10 µM. 290,000 tested, 1.4% active;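 active = binding response more than 3 SD above or below the average of its plate-row segment, actives on both sides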;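 note: Alexa488 bead fluorescence after subtracting the streptavidin-only scavenger bead signal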
# Target sequence (Q99759 whole entry, looked up): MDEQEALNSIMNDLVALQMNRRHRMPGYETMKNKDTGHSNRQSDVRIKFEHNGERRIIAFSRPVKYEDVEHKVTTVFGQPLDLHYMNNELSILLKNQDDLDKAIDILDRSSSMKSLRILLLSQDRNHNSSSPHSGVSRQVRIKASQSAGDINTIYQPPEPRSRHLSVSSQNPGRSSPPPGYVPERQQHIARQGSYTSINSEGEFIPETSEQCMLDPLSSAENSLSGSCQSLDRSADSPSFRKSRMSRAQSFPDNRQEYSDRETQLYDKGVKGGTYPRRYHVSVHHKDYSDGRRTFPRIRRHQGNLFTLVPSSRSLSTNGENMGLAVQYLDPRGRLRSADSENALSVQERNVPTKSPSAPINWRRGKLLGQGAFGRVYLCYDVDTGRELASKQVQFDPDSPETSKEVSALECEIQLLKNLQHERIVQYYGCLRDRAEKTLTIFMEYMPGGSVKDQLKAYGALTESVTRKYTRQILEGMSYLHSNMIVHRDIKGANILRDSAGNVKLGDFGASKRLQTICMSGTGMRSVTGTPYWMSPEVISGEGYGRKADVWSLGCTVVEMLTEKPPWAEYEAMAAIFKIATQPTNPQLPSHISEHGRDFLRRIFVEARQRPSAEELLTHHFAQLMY
# MEKK2wt confirm: modulators of MEK5 binding to wildtype MEKK2, confirmation, biochemical, single concentration, multiplex bead flow cytometry. shares compounds with MEKK3 PB1 HTS. Alexa488-MEK5 binding to MEKK2 WT; actives lie on both sides. binding response (% of control), % at 10 µM. 5,900 tested, 2.4% active. AID 1892, 2009; in the data active = binding response below about 16% or above about 210%; inactive = in between
# MEKK2mut confirm: mutant MEKK2 PB1-MEK5 binding signal retest – biochemical, single concentration, multiplex bead flow cytometry, confirmation | shares compounds with MEKK3 PB1 HTS | Alexa488-MEK5 binding to MEKK2 mutant | percent response, % at 10 µM | 5,900 tested, 2% active | AID 1893, 2009; in the data active = percent response mostly above about 71%, no sharp cut-off; inactive = mostly below about 38%;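 note: higher means compound restores mutant binding toward wildtype level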
# MEKK3 confirm: MEKK3 wild-type PB1 binding to MEK5, inhibitors, confirmation, biochemical, bead multiplex flow cytometry, single concentration, wildtype | shares compounds with MEKK3 PB1 HTS | Alexa488-MEK5 binding to MEKK3; stronger effect = lower value | binding response (% of control), % at 10 µM | 5,900 tested, 1.8% active;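 active = binding response below 72% of control, or above a set upper limit, though filed actives all read lower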;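 note: 100% = DMSO only wells and 0% = binding blocked by excess unlabeled MEK5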
# An asterisk follows results filed as active; . = no result given; ! = not active in a repeat; [ ] = dose if it differs, or a comment.
SMILES,UBC13 inh,MEKK2mut PB1 HTS,MEKK2 WT-MEK5,MEKK3 PB1 HTS,MEKK2wt confirm,MEKK2mut confirm,MEKK3 confirm
Cc1ccc(OCC(O)Cn2nc(C)cc2C)cc1 (centres undefined),-2.1,-8.0,99.0,98.0,.,.,.
COc1ccc(-c2c(-c3ccc(OCC(=O)NN)cc3O)n[nH]c2C(F)(F)F)cc1,7.6,0.0,107.0,130.0*,100.0,-11.0,97.0
Cc1ccccc1C(=O)NNC(=O)CSc1nnc(C)n1-c1ccccc1,-5.3,-1.0,96.0,64.0*[inhibitor],100.0,-12.0,97.0
Cc1ccc(Nc2nc(N)c([N+](=O)[O-])c(NCc3ccco3)n2)cc1,11.7,1.0,112.0,152.0*,90.0,-1.0,99.0
Oc1c(C=C2N=c3ccccc3=N2)sc(=S)n1C1CCCCC1,-22.5,-3.0,53.0*![inhibitor],114.0,70.0,-13.0,97.0
COc1ccc2nc(SCC(=O)Nc3nccs3)[nH]c2c1,-7.4,-3.0,101.0,104.0,.,.,.
S=c1[nH]nc(-c2ccc(Cl)cc2)n1CCCN1CCOCC1,-3.7,431.0*,119.0,118.0,100.0,-6.0,103.0
O=C(CSc1nc(-c2ccccc2)c(-c2ccccc2)[nH]1)NCC1CCCO1 (centres undefined),12.5,-20.0,54.0*[inhibitor],93.0,98.0,-8.0,95.0
CCN1CCN(C(=S)Nc2ccc(Cl)c(Cl)c2)CC1,7.9,-3.0,62.0*[inhibitor],64.0*[inhibitor],111.0,10.0,104.0
Cc1cc2ccccc2n1CCNC(=O)C(C)Oc1ccccc1 (centres undefined),18.5,-10.0,64.0*[inhibitor],80.0*[inhibitor],49.0,-16.0,82.0
COc1ccc([N+](=O)[O-])cc1NC(=O)CSc1ccc2ccccc2c1,-15.5,0.0,108.0,148.0*,104.0,-2.0,103.0
COc1ccc(/C=C/c2cc(C(F)(F)F)on2)cc1,3.3,-23.0,57.0,50.0*[inhibitor],112.0,7.0,105.0
O=C1CCCC/C=C\C[C@H](CC(=O)N(CCO)Cc2ccccc2)C(=O)N2CCC[C@@H]2CO1,-1.6,.,.,.,.,.,.
CC(=O)Nc1ccc(NC(=O)c2c(C)c(-c3ccccc3)nc3ccccc23)cc1,-4.9,.,.,.,.,.,.
Cc1ccc(-n2c(C)cc(=O)cc2C)cc1[N+](=O)[O-],-0.5,-1.0,97.0,101.0,.,.,.
c1ccc2[nH]c(N3CCOCC3)nc2c1,-4.2,8.0,109.0,107.0,.,.,.
CCOC(=O)c1cc(C)sc1/N=C/C1=C(O)CCCC1=O,-8.7,1.0,108.0,131.0*,107.0,9.0,109.0
COc1ccccc1S(=O)(=O)Cc1ccc(C(=O)NCCN2CCCCCC2)o1,12.5,19.0,135.0*,102.0,142.0,27.0,108.0
OC(COC(c1ccc(F)cc1)c1ccc(F)cc1)CN1CCc2ccccc2C1 (centres undefined),2.3,1.0,112.0,136.0*,115.0,5.0,100.0
Cn1c(=O)c2c(ncn2CC(=O)OCC(=O)Nc2cc(Cl)ccc2Cl)n(C)c1=O,10.9,-1.0,100.0,139.0*,107.0,5.0,101.0
Cc1ccc(C)n1-c1ccc(-c2ccn[nH]2)cc1,-1.0,190.0*,.,15.0*[inhibitor],101.0,-2.0,102.0
CCN1CCc2c(sc(NC(=S)NC(=O)c3ccc(Cl)cc3)c2C(N)=O)C1,-17.2,0.0,92.0,98.0,.,.,.
O=S(=O)(NC1CC2CCC1C2)c1ccc2c(c1)OCCO2 (centres undefined),2.7,-26.0,3.0*[inhibitor],2.0*[inhibitor],96.0,1.0,102.0
COc1ccc(S(=O)(=O)N(C)C(C)CCc2ccco2)cc1 (centres undefined),-5.2,5.0,103.0,110.0,.,.,.
CCOC(=O)c1sc(N)c(C#N)c1CSc1nnc(C2CCCCC2)n1N,-3.0,-20.0,-1.0*[inhibitor],0.0*[inhibitor],98.0,2.0,103.0
SMILES,UBC13 inh,MEKK2mut PB1 HTS,MEKK2 WT-MEK5,MEKK3 PB1 HTS,MEKK2wt confirm,MEKK2mut confirm,MEKK3 confirm
N=C1CCCN1CC(=O)c1ccc(Cl)cc1,-7.2,0.0,106.0,131.0*,95.0,-6.0,96.0
O=C(NC(=S)N1CCOCC1)C12CC3CCC(CC(C3)C1)C2,0.7,10.0,110.0,100.0,.,.,.
FC(F)(F)c1cc(N2CCNCC2)c2ccccc2n1,-7.4,-4.0,95.0,92.0,.,.,.
COc1ccc(C2c3ccc4ccccc4c3Oc3ncn(CCO)c(=N)c32)cc1 (centres undefined),28.4,20.0,151.0*,115.0,143.0,27.0,95.0
Cc1ccc2c(c1C)NC(C(=O)O)C1CC=CC21 (centres undefined),17.2,36.0*,39.0*,85.0,93.0,-10.0,100.0
COc1ccc(C2c3ccc4ccccc4c3Oc3ncn(CCCO)c(=N)c32)cc1 (centres undefined),25.6,-2.0,110.0,88.0,.,.,.
COc1ccc(CNCCC(c2ccc(OC(C)C)cc2)C(C)C)cc1OC (centres undefined),17.4,6.0,114.0,104.0,.,.,.
CCN1CCN(/C=N/c2nc(C)cs2)CC1,-0.8,-18.0,-2.0*[inhibitor],2.0*[inhibitor],106.0,4.0,99.0
Cc1[nH][nH]c(=O)c1C,1.6,.,.,.,.,.,.
CN(C)c1ccc([N+](=O)[O-])cc1C(=O)O,-5.8,0.0,108.0,129.0*,100.0,-3.0,99.0
c1ccc(SCCN2CCN(c3ccccc3)CC2)cc1,2.5,15.0,116.0,109.0,.,.,.
O=C(NC1CCCCC1)c1ccc(S(=O)(=O)N2CCCC2)cc1,2.9,6.0,112.0,105.0,.,.,.
CS(=O)(=O)c1ccc2nc(NC(=O)CN3C(=O)C4CC=CCC4C3=O)sc2c1 (centres undefined),1.7,5.0,115.0,138.0*,105.0,-3.0,101.0
CCN(CC)C(=O)CSc1nnc(-c2ccc(O)cc2)n1CC1CCCO1 (centres undefined),-10.3,11.0,133.0,136.0*,104.0,5.0,106.0
C=CCc1ccc(O)c(-c2ccc(O)c(CC=C)c2)c1,14.9,1.0,104.0,105.0,.,.,.
CCc1nnc(NC(=O)CCN2C(=O)/C(=C/c3cc(OC)c(OC)c(OC)c3)SC2=S)s1,-3.4,10.0,102.0,103.0,.,.,.
